Reference: PubChem BioAssay AID1851 (National Center for Advancing Translational Sciences (NCATS), 2009)
Out of some 16,000 compounds screened, about 2,600 (16%) were called active. Roughly 20% stayed inconclusive and do not appear here. A selection follows. Unmarked numbers belong to inactive results. Calls come from the whole dose curve; as a rule, active = well fitted curve in the direction sought with a large enough effect; inconclusive = small, poorly fitted or top-dose-only effect, or effect the other way; inactive = no such curve, though single readings can be large or run the other way.

Molecular target: Cytochrome P450 2D6 (Homo sapiens) (UniProt P10635)
Experiment: Cytochrome panel assay with activity outcomes
Conditions: recombinant CYP, pro-luciferin dealkylation, luminescence, p450-cyp2d6; series mostly up to 57.1 µM; activity, negative = inhibition: at the top concentration
% is set by controls: 0 for no effect and ±100 for the full control effect.

Cytochrome P450 2D6 (Homo sapiens), sequence (P10635 whole entry, looked up): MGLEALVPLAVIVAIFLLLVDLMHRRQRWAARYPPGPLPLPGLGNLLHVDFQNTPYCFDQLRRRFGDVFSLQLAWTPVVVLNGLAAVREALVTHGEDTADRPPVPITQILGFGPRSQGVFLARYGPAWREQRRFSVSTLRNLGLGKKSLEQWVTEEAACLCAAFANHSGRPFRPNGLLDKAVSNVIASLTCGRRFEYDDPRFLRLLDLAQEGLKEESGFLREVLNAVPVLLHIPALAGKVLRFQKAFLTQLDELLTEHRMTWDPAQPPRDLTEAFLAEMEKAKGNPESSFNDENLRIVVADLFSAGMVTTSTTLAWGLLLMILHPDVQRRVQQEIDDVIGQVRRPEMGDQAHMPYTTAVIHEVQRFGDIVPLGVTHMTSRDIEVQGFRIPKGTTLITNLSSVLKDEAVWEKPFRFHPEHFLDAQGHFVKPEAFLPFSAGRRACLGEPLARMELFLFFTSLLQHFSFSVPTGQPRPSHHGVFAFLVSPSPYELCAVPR

| SMILES | activity, negative = inhibition | AC50 |
| --- | --- | --- |
| CC1=CC(=C2C(=O)c3ccccc3C2=O)C=C(C)O1 | -1.34% | – |
| CCOC(=O)c1c(NC(=O)Nc2ccccc2)sc(C)c1C | -25.9% | – |
| Cc1noc(COc2ccc(OCc3nc(C)no3)cc2)n1 | -22.9% | – |
| c1csc(CNCCCN2CCOCC2)c1 | -19.4% | – |
| Cc1sc2c(c1C)c(=O)n(-c1ccccc1)c1nnc(C)n21 | -7.69% | – |
| CCCCCCC(C)n1cc(C(C)=O)c(=O)[nH]c1=O (stereo unspecified) | -5.37% | – |
| O=C(Cc1ccccc1)NC(=S)Nc1cc(C(F)(F)F)ccc1Cl | 0.576% | – |
| CC1=C(C(=O)Nc2ccccc2F)C(c2ccsc2)C2=C(CC(c3ccccc3)CC2=O)N1 (stereo unspecified) | -23.9% | – |
| Cc1ccc2ccccc2c1CSc1nc(N)nc2c1ncn2CC(C)C | – | 3.98 µM (active) |
| CC1=CC(=C2C(=O)c3ccccc3C2=O)C=C(C)N1Cc1ccco1 | 17.1% | – |
| CCNC(=S)NNC(=O)c1cc(C)on1 | 1.44% | – |
| CCCN(CCC)CCCNS(=O)(=O)c1cc(Br)cc2c1N(C(C)=O)CC2 | -20.5% | – |
| O=C(Nc1ccccn1)c1ccco1 | -1.58% | – |
| CCNc1ncc2nc(-c3ccc(OC)cc3)c(=O)n(Cc3ccc(F)cc3)c2n1 | 6.64% | – |
| c1cncc(CNc2ncn[nH]2)c1 | 5.73% [at 11.4 µM] | – |
| O=c1c(O)c(-c2ccc(O)cc2)oc2cc(O)cc(O)c12 | – | 10 µM (active) |
| c1ccc(-c2n[nH]c(-c3ccccc3)c2-c2nc3ccccc3[nH]2)cc1 | -22.8% | – |
| COc1ccc(C(=O)N/N=C2/C(=O)c3c(C)cc(C)cc3CC2(C)C)cc1 | -4.67% [at 11.4 µM] | – |
| O=C(NC(=S)Nc1nc(-c2ccc(Br)cc2)cs1)c1cccnc1 | 3.04% | – |
| COC(=O)c1ccc(Oc2coc3cc(OCc4cnn(-c5ccccc5)c4)ccc3c2=O)cc1 | 7.36% | – |
| O=C(O)c1ccc(NS(=O)(=O)Cc2ccccc2)cc1 | 0.0348% [at 11.4 µM] | – |
| O=C(Cc1ccc2c(c1)CCCC2)Nc1ccccc1Br | -15.8% | – |

| SMILES | activity, negative = inhibition | AC50 |
| --- | --- | --- |
| O=C(O)/C=C\C(=O)Nc1ncn[nH]1 | 3.54% [at 11.4 µM] | – |
| O=C1C(Cl)=C(Nc2ccc(S(=O)(=O)Nc3ccccn3)cc2)C(=O)c2ccccc21 | – | 3.16 µM (active) |
| Cc1cccc(CNc2ncncc2-c2ccccc2C(F)(F)F)c1 | – | 12.6 µM (active) |
| Cc1nnc(N(C)C(=O)c2ccccn2)s1 | -0.12% | – |
| CCCn1c(/C=C/c2ccccc2)nc2ccccc21 | – | 8.91 µM (active) |
| COC(=O)C1(Cc2ccccc2)C=C2C(=C(C(C)C)C(=O)C2C)CN1 (stereo unspecified) | – | 12.6 µM (active) |
| CCCn1nnnc1-c1cc(Cl)cc(Cl)c1 | -16.5% | – |
| COc1ccc(/C=C2\CCCC3C2=NN(C(=O)c2ccco2)C3c2ccc(OC)c(OC)c2)cc1OC (stereo unspecified) | -5.57% | – |
| CCCCCN1CC(O)=C(c2nc(-c3ccc(Cl)cc3)cs2)C1=N | 28.4% | – |
| Cc1nc2cnc(N(C)C)nc2n(C)c1=O | -12.7% | – |
| CN1/C(=C\C=[N+](C)c2ccccc2)C(C)(C)c2ccccc21 | – | 0.316 µM (active) |
| CC(C)Sc1cc(N2CCCC2)nc(-c2ccc(F)cc2)n1 | -3.37% | – |
| COc1cccc(Cn2c(=O)c(CCc3ccccc3)nc3cncnc32)c1 | -6.45% | – |
| O=C(O)c1cc2c(o1)CCC/C2=N\O | 9.97% | – |
| CC(C)(CC(=O)Nc1ccccc1)C(=O)O | 8.43% [at 11.4 µM] | – |
| Cc1c(Cl)cccc1NC(=O)CN1CCC(C(O)(c2ccccc2)c2ccccc2)CC1 | – | 0.224 µM (active) |
| CCOC(=O)C1=C(CSc2nc(-c3ccccc3)ccc2C#N)OC(N)=C(C#N)C1c1ccc(OC)cc1 (stereo unspecified) | -9.31% | – |
| COc1ccc(/C=N/NC(=O)c2ccn[nH]2)cc1COc1ccc(F)cc1 | -5.88% | – |
| CCCNC(=S)Nc1ccc(Br)cc1 | -5.15% | – |
| CCOc1ccc(CC(=O)Nc2sc(Cc3ccccc3)c(C)c2C(N)=O)cc1OCC | -3.45% | – |
| CCOc1nc(N2CCCCC2)nc(-n2cc(-c3ccccc3)nn2)n1 | 10.5% | – |
| Oc1ccc2ccccc2c1CN(Cc1c(O)ccc2ccccc12)C1CCCCC1 | – | 0.631 µM (active) |

| SMILES | activity, negative = inhibition | AC50 |
| --- | --- | --- |
| COc1ccc(C(=O)N2CCC[C@@]3(CCN(Cc4cc(C(F)(F)F)cc(C(F)(F)F)c4)C3)C2)cc1 | -10.6% | – |
| Cn1c(=O)c(-c2ccccc2)nc2cnc(N3CCNCC3)nc21 | -5.95% | – |
| COc1ccc(-n2c(C)nn(C)c2=O)cc1 | -17.9% | – |
| O=C(Cc1c[nH]c2ccccc12)OCC(=O)c1ccccc1 | -28.2% | – |
| Cn1cnc2c(NCc3ccccc3)nc(NCCO)nc21 | – | 1.26 µM (active) |
| COc1ccc(CNc2nc(-c3ccccc3CN(C)C)nc3ccccc23)c(OC)c1 | – | 10 µM (active) |
| Cc1cccc(CNc2cc(-c3cccc(NS(C)(=O)=O)c3)ncn2)c1 | -19.4% | – |
| O=C(C1CCN(S(=O)(=O)c2cccc3nsnc23)CC1)N1CCCc2ccccc21 | -22.1% | – |
| CCn1c(SCC(=O)Nc2nc3ccc(C)cc3s2)nc2c(c1=O)SC(C)C2 (stereo unspecified) | -15.7% | – |
| Cc1cc(C)cc(OCC(=O)Nc2ccc3c4c(cccc24)CC3)c1 | 2.78% | – |
| CCc1ccc(-c2ccc(C(=O)C(F)(F)F)[nH]2)cc1 | 7.66% | – |
| O=C(O)c1ccc(CNCc2ccccc2)cc1 | 8.97% [at 11.4 µM] | – |
| CCCN1CNC(=S)N(c2cccc(C)c2C)C1 | -4.4% | – |
| CN[C@H](CC(=O)O)C(=O)O | 5.67% | – |
| c1cncc(CNc2ncncc2-c2cccnc2)c1 | -11.4% | – |
| COC(=O)C1C(O)=C(C=NCc2ccccc2)C(=O)CC1(C)C (stereo unspecified) | 3.16% | – |
| O=C(CCC(=O)OCc1ccc(C(=O)Oc2ccccc2)cc1)Nc1cccc2ccccc12 | -18% | – |
| O=[N+]([O-])c1ccccc1/C=N/n1c(COc2ccccc2)n[nH]c1=S | -29.2% | – |
| CCNc1ncc2nc(CCc3ccccc3)c(=O)n(C3CC3)c2n1 | – | 0.398 µM (active) |
| COC(=O)[C@@H]1C[C@H]1[C@@H](NC(=O)c1ccccc1)c1ccccc1 | -12% | – |
| O=c1[nH]n(-c2cccc3cccnc23)c(=O)c2ccccc12 | 5.11% | – |
| Clc1ccc(-c2nnc(-c3ccccc3)c(N3CCSCC3)n2)cc1 | -13% | – |
